# Measurements: PubChem BioAssay AID1259418 (Broad Institute, 2018)
# In all, about 3,400 compounds went through this assay and about 840 (25%) were called active. About 11% were inconclusive and are not listed.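 Rule for the calls: active = fitted half-maximal concentration of signal decrease at or below twice the sample's top tested concentration; inconclusive = flat curve between -70 and -30 percent, or poor fit; inactive = flat within 30 percent, signal rise, or potency above limit.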 The list is a sample of the results. Measured potencies and affinities stand elsewhere.
# Assay: inhibitors of Toxoplasma growth in IFN-γ-primed HeLa – cell-based, ME49Luc, luciferase, 72 h, dose response (AID 1259418)
# Conditions: T. gondii ME49Luc in IFN-y HeLa, stronger effect = lower value, -100% = high-dose IFN-γ control wells; at 19.5 µM unless noted
row,Compound,max activity
1,Cc1nc(-c2ccc(F)cc2)sc1-c1ccc(SCc2ccc(Cl)cc2Cl)nn1,-14.7% [at 5 µM] (inactive)
2,Cc1cccc(CSc2ccc(-c3sc(-c4ccc(F)cc4)nc3C)nn2)c1,-11.3% [at 0.35 µM] (inactive)
3,Cc1cccc(OCC(=O)Nc2ccc(-c3nc(-c4ccccc4)co3)cc2)c1C,-18.6% [at 2.6 µM] (inactive)
4,Cc1ccccc1-c1ccc([C@@H]2[C@H](CO)N3C(=O)CN(C(=O)c4ccncc4)C[C@@H]23)cc1,29.6% (inactive)
5,Cc1ccccc1-c1ccc([C@H]2[C@@H](CO)N3C(=O)CN(C(=O)c4ccncc4)C[C@@H]23)cc1,27.7% (inactive)
6,COc1cccc(-c2ccc([C@@H]3[C@H]4CN(C(=O)c5cccnc5)CC(=O)N4[C@H]3CO)cc2)c1,12.1% (inactive)
7,COc1cccc(-c2ccc([C@H]3[C@H](CO)N4C(=O)CN(C(=O)c5cccnc5)C[C@@H]34)cc2)c1,25.9% (inactive)
8,O=C(c1cnccn1)N1CC(=O)N2[C@H](CO)[C@@H](c3ccc(/C=C/c4ccccc4)cc3)[C@H]2C1,28.4% (inactive)
9,O=C(CCC1N=C2c3ccccc3N=C(SCc3cc(=O)n4ccccc4n3)N2C1=O)NCc1ccc(F)cc1 (stereo not drawn),26.8% (inactive)
10,COc1ccc(-c2noc(-c3nnn(Cc4nc(-c5ccccc5OC)oc4C)c3C)n2)cc1OC,11.4% [at 0.16 µM] (inactive)
11,COc1ccc(-c2nc3c(s2)CN(C(=O)Nc2ccc(C)cc2)CC3)cc1OC,-13% [at 0.35 µM] (inactive)
12,O=C1CCc2cc(S(=O)(=O)NCc3cccn3Cc3ccccc3F)ccc2N1,12.6% (inactive)
13,CCOC(=O)CSC1=Nc2ccccc2C2=NC(CCC(=O)NCc3ccc4c(c3)OCO4)C(=O)N12 (stereo not drawn),25.7% [at 2.6 µM] (inactive)
14,Cc1nc(OCC(=O)Nc2ccc(Cl)c(C(F)(F)F)c2)c2ccccc2n1,27.7% [at 0.35 µM] (inactive)
15,COc1ccc(-c2nc3c(s2)CN(C(=O)Nc2cc(C)ccc2OC)CC3)cc1,17% (inactive)
16,O=C(c1cnccn1)N1CC(=O)N2[C@H](C1)[C@H](c1ccc(-c3cccc(F)c3)cc1)[C@@H]2CO,32.8% (inactive)
17,O=C(c1cnccn1)N1CC(=O)N2[C@H](CO)[C@@H](c3ccc(-c4cccc(F)c4)cc3)[C@H]2C1,46.4% (inactive)
18,Cc1oc(-c2cccc(Cl)c2)nc1CN1CCN(C(=O)NC2CCCCC2)CC1,20.5% [at 1.35 µM] (inactive)
19,CCOC(=O)Cc1ccc(NC(=O)Nc2ccc(-c3nc(-c4cc(C)ccc4C)co3)cc2)cc1,5.78% (inactive)
20,O=C(NCCc1csc(-c2ccccc2)n1)[C@H]1CSCN1C(=O)CCc1ccccc1,14.8% [at 5 µM] (inactive)
21,Cc1nc(OCC(=O)Nc2cccc(C(F)(F)F)c2)c2ccccc2n1,-11.8% [at 2.6 µM] (inactive)
22,Cc1ccc(N(Cc2nc(-c3cccc(C)c3)oc2C)S(=O)(=O)c2cccs2)cc1,-8.42% [at 0.16 µM] (inactive)
23,Cc1cccc(-c2nc(CN(c3ccccc3)S(=O)(=O)c3cccs3)c(C)o2)c1,-12.1% [at 1.35 µM] (inactive)
24,CCOc1ccc(N(Cc2nc(-c3cccc(Cl)c3)oc2C)S(=O)(=O)c2cccs2)cc1,19.9% (inactive)
25,COc1ccc(-c2nc(N3CCCc4ccccc43)c3ccccc3n2)cc1,23.2% [at 10 µM] (inactive)

row,Compound,max activity
1,O=C(NCCc1ccccc1)Nc1ccc(-c2nc(-c3ccccc3)co2)cc1,87.9% (inactive)
2,O=C(CC1Nc2c3ccccc3nc(=S)n2C1=O)NCc1cccc(Cl)c1 (stereo not drawn),-20.4% [at 2.6 µM] (inactive)
3,COc1ccc(-c2nc(N3CCN(c4ccccn4)CC3)c3ccccc3n2)cc1,-11.1% [at 0.35 µM] (inactive)
4,COCC#Cc1ccc([C@H]2[C@H](CO)N3CCCCN(C(=O)NC4CCCC4)C[C@@H]23)cc1,30.1% (inactive)
5,Cc1ccc(Nc2nc(N)nc(CN3CCc4ccccc4C3)n2)cc1,19.9% [at 5 µM] (inactive)
6,CCc1nc(OCC(=O)Nc2cc(F)ccc2F)c2ccccc2n1,14.2% (inactive)
7,COCCn1cc2c(n1)C(CNC(=O)CS(C)(=O)=O)OCC2 (stereo not drawn),15.6% (inactive)
8,CCc1nc(-c2ccc(C(=O)N3CCC4(CC3)OCCO4)cc2)cs1,5.55% (inactive)
9,O=C(NCc1cccc(Cl)c1)c1ccc(-n2nc(C(F)(F)F)c3c2CCCC3)cc1,-5.33% [at 0.68 µM] (inactive)
10,Cc1noc(C)c1C1CCCN1C(=O)Cn1nc(C(F)(F)F)c2c1CCCC2 (stereo not drawn),-14% [at 0.35 µM] (inactive)
11,Cc1nc(-c2cccc(-c3noc(C(=O)N4CCC5(CC4)OCCO5)n3)c2)cs1,13.7% [at 2.6 µM] (inactive)
12,Cc1ccc(C)c(N2CCN(C(=O)c3ccc(-n4nc(C(F)(F)F)c5c4CCCC5)cc3)CC2)c1,-23.2% (inactive)
13,O=C(c1ccc(Cn2cncn2)cc1)N1CCC(N2CCCCC2)CC1,4.24% [at 10 µM] (inactive)
14,COc1ccc(-c2nc(N3CCN(c4cccc(C(F)(F)F)c4)CC3)c3ccccc3n2)cc1,13.5% [at 5 µM] (inactive)
15,COc1ccc(-n2ncc3c(Nc4ccc(C)cc4)ncnc32)cc1,28.3% [at 0.68 µM] (inactive)
16,Cc1oc(-c2cccc(Cl)c2)nc1CN1CCN(C(=O)NC2CCCC2)CC1,17.3% [at 10 µM] (inactive)
17,Cc1ccc(-c2nc(CN3CCN(C(=O)NC4CCCCC4)CC3)c(C)o2)cc1,6.38% [at 5 µM] (inactive)
18,CCOc1ccc(-c2nc(CN3CCN(C(=O)NC4CCCCC4)CC3)c(C)o2)cc1,-13.3% [at 0.16 µM] (inactive)
19,COc1ccc(CN2CCc3nc(SCc4nc(-c5cccc(C)c5)oc4C)[nH]c(=O)c3C2)cc1,-7.54% [at 2.6 µM] (inactive)
20,O=C(CN1CCC2(CC1)N=C(c1ccc(Cl)cc1)C(=O)N2)Nc1ccc2c(c1)OCO2,-13.7% [at 1.35 µM] (inactive)
21,Cc1ccc(C)c(-c2coc(-c3ccc(NC(=O)Nc4ccc(F)cc4)cc3)n2)c1,-5.84% [at 0.35 µM] (inactive)
22,COc1cccc(CNC(=O)Nc2ccc(-c3nc(-c4cc(C)ccc4C)co3)cc2)c1,7.66% [at 0.16 µM] (inactive)
23,CCc1ccc(NC(=O)Nc2ccc(-c3nc(-c4ccccc4)co3)cc2)cc1,8.96% (inactive)
24,CCc1cccc(Nc2nc(-c3ccc(OC)cc3)nc3ccccc23)c1,18.8% [at 0.35 µM] (inactive)
25,Cc1cccc(-c2nc(Cn3c(=O)c4c(C)cc(C)nc4n(-c4ccccc4)c3=O)c(C)o2)c1,-12.2% [at 0.35 µM] (inactive)

row,Compound,max activity
1,COc1ccc(NC(=O)Nc2ccc(-c3nc(-c4ccc(C)cc4C)co3)cc2)cc1OC,23.8% (inactive)
2,Cc1ccccc1-c1nc(CN2CCN(C(=O)Nc3ccccc3C(F)(F)F)CC2)c(C)o1,9.13% [at 0.16 µM] (inactive)
3,CCOc1ccc(N(Cc2nc(-c3cccc(C)c3)oc2C)S(=O)(=O)c2cccs2)cc1,11.4% [at 10 µM] (inactive)
4,COc1ccc(-c2nc(CN(c3ccc(C)cc3)S(=O)(=O)c3cccs3)c(C)o2)cc1,-6.38% [at 0.16 µM] (inactive)
5,COc1ccc(N(Cc2nc(-c3ccc(C)cc3)oc2C)S(=O)(=O)c2cccs2)cc1,9.59% [at 0.35 µM] (inactive)
6,Cc1oc(-c2ccc(OC(C)C)cc2)nc1CN(c1ccccc1)S(=O)(=O)c1cccs1,21% (inactive)
7,CCOc1ccc(-c2nc(CN(c3ccc(OCC)cc3)S(=O)(=O)c3cccs3)c(C)o2)cc1,4% (inactive)
8,COc1ccc(N(Cc2nc(-c3ccc(OC(C)C)cc3)oc2C)S(=O)(=O)c2cccs2)cc1,-11.1% [at 0.35 µM] (inactive)
9,CC(C)NC(=O)CC1Nc2c3ccccc3nc(=S)n2C1=O (stereo not drawn),98.4% (inactive)
10,COc1ccc(C(=O)/C=C/c2cc(C(=O)O)cc3c2OCOC3)c(O)c1,24.8% [at 10 µM] (inactive)
11,CCn1cc(CN2CCCC2c2cc(C(C)C)on2)c2cc(OC)ccc21 (stereo not drawn),7.79% [at 2.6 µM] (inactive)
12,Cc1cccc(-c2nc(Cn3nnc(-c4nc(-c5cccc(Cl)c5)no4)c3C)c(C)o2)c1,8.17% [at 2.6 µM] (inactive)
13,O=C(C1CCC1)N1CC[C@H]2CN(Cc3cccc(Cl)c3)S(=O)(=O)[C@@H]2CC1,-9.19% (inactive)
14,CCCc1ccc(S(=O)(=O)N2CCc3nc(-c4ccc(OC)cc4)sc3C2)cc1,13.1% [at 0.16 µM] (inactive)
15,O=C(Cc1ccccc1Cl)Nc1ccc(-c2nc(-c3ccccc3)co2)cc1,20.3% [at 2.6 µM] (inactive)
16,COc1ccccc1-c1nc(C)c(-c2ccc(SCc3ccc(F)cc3)nn2)s1,7.01% [at 0.35 µM] (inactive)
17,Cc1cnc(N2CCC3(CCC(CC(=O)N4CC=CC4)CC3)CC2)nc1,19.8% [at 10 µM] (inactive)
18,Cc1cnc(N2CCC3(CCN(CC4CC4)C3=O)CC2)nc1,44% (inactive)
19,CCOc1ccc(CCNc2nc(-c3ccc(Cl)cc3)nc3ccccc23)cc1OCC,-12.8% [at 0.35 µM] (inactive)
20,NCCCCCCNS(=O)(=O)c1ccc2c(Cl)cccc2c1,23.8% (inactive)
21,O=C(Nc1ccc(F)cc1)Nc1ccc(-c2nc(-c3ccccc3)co2)cc1,-15.1% [at 1.35 µM] (inactive)
22,COc1ccc(CNC(=O)Nc2ccc(-c3nc(-c4cc(C)ccc4C)co3)cc2)cc1,11.5% (inactive)
23,COc1ccc(Cl)cc1S(=O)(=O)Nc1ccc(-c2nc(-c3ccc(C)cc3C)co2)cc1,11.6% [at 0.16 µM] (inactive)
